Screens deposited in PubChem by Sanford-Burnham Center for Chemical Genomics.
TIM10 inh – growth inhibitors of TIM10 yeast strain | S. cerevisiae TIM10 strain growth, BacTiter-Glo luminescence, 24 h | inhibition, % at 10 µM | hit rate 1.4% among 330,000 | AID 463195;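 active = inhibition of 40% or more at the single tested concentration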;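 also: wild-type TIM10 isogenic control strain grown at permissive 25 °C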
tim23-1 inh – inhibits growth of tim23-1 mutant yeast; hit rate 1.3% among 330,000; AID 463212; S. cerevisiae tim23-1 growth, BacTiter-Glo luminescence, 24 h; inhibition, % at 20 µM;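 active = growth inhibition of the mutant yeast at or above 50%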;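 also: temperature-sensitive mutant grown at 25 °C; plate controls were DMSO-treated mutant yeast for no effect and medium wells lacking yeast for full effect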
NALP3 yeast inh – NALP3 inhibition in yeast. Yeast reconstituted NLRP3/ASC/caspase-1, beta-gal luminescence, 24 h. hit rate 0.39% among 330,000. inhibition, % at 10 µM;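 active = inhibition of 50% or more; inactive = inhibition below 50%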;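 also: plate controls were induced DMSO wells for no effect and uninduced yeast grown without galactose for full effect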
tim10-1 inh – tim10-1 yeast growth inhibition; S. cerevisiae tim10-1 ts strain growth, BacTiter-Glo, 24 h; inhibition, % at 20 µM; hit rate 2.2% among 330,000; AID 463190;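 active = inhibition of at least 40%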;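 also: mutant grown at 25 °C; 0% = DMSO wells with yeast and 100% = wells holding no yeast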
NALP1 yeast inh – NALP1 inhibition. hit rate 0.61% among 280,000. inhibition, % at 10 µM. AID 2071. S. cerevisiae NALP1/ASC/caspase-1 growth, X-gal OD620, 72 h; in the data active = inhibition mostly above about 24%, no sharp cut-off; inactive = mostly below about 32%
TIM10 conf – TIM10 yeast growth inhibition, confirmed. shares compounds with TIM10 inh. S. cerevisiae tim10 strain growth, BacTiter-Glo luminescence, 24 h. inhibition, % at 10 µM. hit rate 63% among 4,600. AID 463215;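 active = inhibition of yeast growth at or above a set limit in either of two replicates at 10 µM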;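 also: this counterscreen used the strain with wild-type TIM10; 0% = yeast with DMSO and 100% = medium wells lacking yeast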
The depositor's hits bear a star; nt = not tested or not shown. A selection: hits, their analogues and other compounds. The true share with any hit is near 4%.

SMILES	TIM10 inh	tim23-1 inh	NALP3 yeast inh	tim10-1 inh	NALP1 yeast inh	TIM10 conf
CC(C)[C@@H](C(=O)N1CCN(C(=O)OC(C)(C)C)CC1)n1cc(CCO)nn1	8	9	9	-1	6	nt
O=C(N/N=C/c1ccc2c(c1)OCO2)c1cccs1	57*	50	21	28	47	48*
O=C(Nc1ccc2c(c1)ncn2-c1ccccc1)c1ccco1	51*	28	38	29	45	50*
CSC1=C(C#N)C(=O)NC(c2ccc(Cl)cc2)S1 (centres undefined)	46*	44	6	31	nt	23
CC(CCc1ccccc1)NS(=O)(=O)c1ccccc1Cl (centres undefined)	-22	24	20	-4	-3	nt
O=C(O)c1cccc(-n2sc3ccccc3c2=O)c1	2	9	23	1	nt	nt
CC(=O)Nc1ccc(NC(=O)CCCCCN2C(=O)c3ccccc3C2=O)cc1	6	-2	18	3	8	nt
O=C(COC(=O)c1ccccc1OCc1ccccc1Cl)NCC1CCCO1 (centres undefined)	13	26	3	6	nt	nt
CN(C1CCCCC1)S(=O)(=O)c1ccc(NC(=S)NC(=O)c2cccs2)cc1	51*	38	14	33	6	36*
Cc1nn(Cc2ccccc2)c(C)c1C(=O)OCC(=O)c1cc(C)n(C2CC2)c1C	32	44	6	40	12	nt
CCCN(Cc1nnc(-c2cccs2)o1)C(=O)c1cccc(S(=O)(=O)N2CCOCC2)c1	12	1	-3	1	nt	nt
Fc1ccc(COc2ccccc2C(=S)N2CCCC2)cc1	9	35	9	27	17	nt
O=c1[nH]c2ccc(Cl)cc2c(-c2ccccc2)c1SC(=S)N1CCCCC1	40*	35	33	32	9	27
O=C(CCc1nc2ccccc2s1)Nc1ccccc1	47*	37	44	12	54	1
Cc1nc(N)c2c(Cc3cccc4ccccc34)nn(C(C)(C)C)c2n1	18	38	18	25	nt	nt
CCOc1ccc(C(=O)NC2CCN(C(=O)Nc3ccc(F)cc3)CC2)cc1	7	0	10	-20	10	nt
CCCCCCCCCCS(=O)(=O)N/N=C/c1ccccc1OC	1	20	6	14	18	nt
COc1ccc2occ(C(=O)c3cccs3)c2c1	42*	28	25	7	-8	39*
Fc1ccc2[nH]c3c(c2c1)CN(C(=S)NCc1ccccc1)CC3	41*	49	21	29	10	38*
S=c1[nH]nc(-c2cc3ccccc3o2)n1Cc1ccccc1	52*	45	26	33	-3	48*
Cc1sc2ncnc(OCC(=O)Nc3ccc4c(c3)OCCO4)c2c1C	-1	-3	1	-40	8	nt
O=C(Nc1ccc2ccccc2c1)C(c1ccccc1)C1CCCC1 (centres undefined)	44*	7	17	20	28	24
COc1ccc(N(CC(=O)N2CCC(Cc3ccccc3)CC2)S(C)(=O)=O)cc1	37	17	8	23	15	nt
CCOC(=O)/C(C#N)=C/c1cn(CCOc2ccccc2)c2ccccc12	-9	6	18	13	21	nt
O=C(C1CC=CCC1)N1CCC(CO)(Cc2ccc(Cl)cc2)CC1 (centres undefined)	26	24	14	13	17	nt
SMILES	TIM10 inh	tim23-1 inh	NALP3 yeast inh	tim10-1 inh	NALP1 yeast inh	TIM10 conf
O=C(/C(=N/N=C/c1ccc(O)c(O)c1O)c1ccccc1)c1ccccc1	45*	45	1	13	14	-1
CCCc1nnc(SCC(=O)Nc2ccccc2Cl)n1CC1CCCO1 (centres undefined)	-12	7	12	7	28	nt
COc1ccc(-c2cc(=NC(CC(C)C)C(=O)O)c3cc(C)ccc3o2)cc1 (centres undefined)	61*	29	20	31	33	44*
CCOc1ccc(N2CC(C(=O)N3CCCCCC3)CC2=O)cc1 (centres undefined)	5	8	10	-13	-19	nt
NC(=O)c1oc2ccccc2c1NC(=O)c1ccc(F)cc1	13	14	16	14	15	nt
Cn1c2ccc(Br)cc2c2nnc(SCC(=O)O)nc21	60*	28	16	31	-10	75*
COc1ccc2nc3sc(C(=O)N4CCN(C)CC4)cc3cc2c1	11	5	21	-20	5	nt
O=C1[C@H]2C(c3ccccc3)=NN(c3ccccc3)[C@H]2C(=O)N1c1ccccc1	49*	44	2	37	8	46*
Cc1c(Cl)cccc1NC(=S)NCc1ccccc1	46*	28	8	30	nt	21
Cc1n[nH]c(C)c1Sc1ccccc1N=Cc1cc(Cl)cc([N+](=O)[O-])c1O	10	22	23	22	-11	nt
C=CCc1c(C)nc(-c2ccccc2)nc1N/N=C(\C)c1ccccc1	29	33	-22	25	24	nt
O=C(NCCC1=CCCCC1)c1cnsn1	2	6	-4	12	8	nt
Cc1cc(-c2nnc(SCC(=O)Nc3ccccc3)n2C)no1	54*	8	7	3	-6	-4
Cc1c(C(=O)OC2CCCCC2)[nH]c2c1C(=O)CC(C)(C)C2	96*	21	36	-7	12	-7
COC(=O)C1C2C=CC3(CN(c4cccc(C)c4)C(=O)C13)O2 (centres undefined)	94*	4	8	11	-1	-4
COc1ccc2c(c1)OC[C@H]1[C@H]2N2C(=O)c3cc(Cl)ccc3NC(=O)[C@@]2(C)[C@H]1c1ccccc1	21	38	6	33	nt	nt
CCOC(=O)c1c(N)sc(C(=O)OC)c1C	-15	6	20	2	18	nt
CC(NC(=O)c1ccc(NC(=O)CC2SC(N3CCCC3)=NC2=O)cc1)c1ccccc1 (centres undefined)	-1	9	4	8	nt	nt
CN(CC(=O)O/N=C(\N)c1ccccn1)S(=O)(=O)c1ccc(Br)cc1	13	23	20	32	nt	nt
COc1ccc2[nH]c(C)c(CCNC(=S)Nc3cc(C)ccc3C)c2c1	-8	-8	11	3	26	nt
Cc1cc(C)nc(N2CCC(C(=O)N3CCN(c4cc(Cl)ccc4C)CC3)CC2)n1	47*	33	13	29	4	25
Cc1cnc(C(=O)OCC(=O)N2CCN(S(=O)(=O)c3ccc(Cl)cc3)CC2)cn1	-4	-3	12	-4	nt	nt
CC(C)(C)c1cc(C(=O)NNc2cc(C(F)(F)F)ccc2Cl)n(Cc2ccccc2)n1	15	14	9	20	1	nt
Cc1ccc(/C=N/NC(=O)NN(C)c2ncc(C(F)(F)F)cc2Cl)cc1	41*	19	25	29	7	45*
Cc1ccc(NC(=S)Nc2ccc(OC(F)F)c(Cl)c2)cc1F	42*	40	22	37	9	36*
COc1ccc(CNC(=S)N/N=C/c2ccc(OC)c(OC)c2)cc1	40*	7	16	20	16	23
